Assay outcomes as filed in PubChem.
Exocytosis inh = lytic granule exocytosis inhibition. AID 651702. inhibition, % at 10 µM. TALL-104 LAMP-1 surface exposure, flow cytometry; cells stimulated with thapsigargin and PMA. 0.66% of 360,000 active;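 active = inhibition above about 55%, limit read from the data; inconclusive = no clear call, values can overlap the other calls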
ABCB6 inh MLPCN = human ABCB6 transporter inhibition | Q9NP58 | K562-ABCB6 porphyrin accumulation, flow cytometry, 1 h; hits give low values | fluorescence ratio to DMSO, % at 10 µM | 0.19% of 360,000 active | AID 602162;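 active = fluorescence ratio to DMSO below 75%, the collection mean minus 3 SD; inconclusive = too few cells collected in the well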;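 also: signal is porphyrin accumulated inside mitochondria; 100% equals median channel fluorescence of DMSO control wells; lower ratio means ABCB6 inhibition with less porphyrin fluorescence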
Target sequence (Q9NP58 whole entry, looked up): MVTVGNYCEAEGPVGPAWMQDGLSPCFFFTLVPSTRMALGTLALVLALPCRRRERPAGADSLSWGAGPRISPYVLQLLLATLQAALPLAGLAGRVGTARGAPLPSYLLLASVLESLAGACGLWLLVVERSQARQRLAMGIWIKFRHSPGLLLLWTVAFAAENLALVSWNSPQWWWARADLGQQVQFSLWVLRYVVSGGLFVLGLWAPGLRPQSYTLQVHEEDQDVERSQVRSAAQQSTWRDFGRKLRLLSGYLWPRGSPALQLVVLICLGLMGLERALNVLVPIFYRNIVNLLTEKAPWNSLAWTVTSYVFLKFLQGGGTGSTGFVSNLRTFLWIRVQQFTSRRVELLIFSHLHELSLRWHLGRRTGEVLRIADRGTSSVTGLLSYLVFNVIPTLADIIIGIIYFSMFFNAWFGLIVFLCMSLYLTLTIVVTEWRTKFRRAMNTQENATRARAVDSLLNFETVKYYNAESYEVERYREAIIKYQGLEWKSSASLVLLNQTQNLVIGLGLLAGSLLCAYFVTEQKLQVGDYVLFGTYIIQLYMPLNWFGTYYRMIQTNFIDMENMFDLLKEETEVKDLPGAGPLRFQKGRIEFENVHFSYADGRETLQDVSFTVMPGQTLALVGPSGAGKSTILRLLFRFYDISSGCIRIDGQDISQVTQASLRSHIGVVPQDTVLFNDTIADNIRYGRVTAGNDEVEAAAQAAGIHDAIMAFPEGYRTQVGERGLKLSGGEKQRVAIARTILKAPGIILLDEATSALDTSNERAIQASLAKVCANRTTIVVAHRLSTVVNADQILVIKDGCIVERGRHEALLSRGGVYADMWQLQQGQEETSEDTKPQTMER
Myeloid diff 2 = compounds promoting myeloid differentiation; ER-HoxA9 myeloid progenitors, lysozyme-GFP differentiation, flow cytometry; calls only at 10 µM; 1% of 360,000 active; AID 624256;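 active = normalized GFP-positive differentiation at or above the plate's own cutoff, the solvent-only control mean plus 3 SD; inconclusive = no clear call, values can overlap the other calls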;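 also: cells exposed to compound for four days before flow analysis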
Granule exo CP1 = lytic granule exocytosis inhibition; TALL-104 cells, LAMP-1 externalization, flow cytometry; stimulated with PMA plus thapsigargin; 11% of 1,500 active; shares compounds with Exocytosis inh; inhibition, % at 10 µM; AID 651954; in the data active = inhibition above about 60%;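 also: 0% = stimulated vehicle wells and 100% = unstimulated wells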
* hit, by the source's call; i = inactive; ? = inconclusive; · = no result given; + = active, no number. Most compounds without a hit are left out; they make up all but 1.8% or so of the library.

SMILES	Exocytosis inh	ABCB6 inh MLPCN	Myeloid diff 2	Granule exo CP1
Cc1ccc(/C=C/C(O)=C2/C(=O)N(C)C3(C)CC2c2ccccc2O3)cc1 (stereo unspecified)	1	91	i	·
COc1ccc(C(=O)NC(C)CCc2ccccc2)cc1[N+](=O)[O-] (stereo unspecified)	-2	102	·	·
Cc1cc(NC(=O)CSc2nnc(-c3ccncc3)n2Cc2ccccc2)n(-c2ccccc2)n1	-6	97	i	·
CCc1ccc2c(CN3CCC(C(=O)OC)CC3)cc(=O)oc2c1	3	99	i	·
COc1ccc(N2CCN(c3ncnc4scc(-c5ccc(C)cc5)c34)CC2)cc1	80*	91	·	-12
COc1ccc(C(=O)Nc2sc3c(c2C(=O)NCc2ccco2)CCCC3)cc1OC	56*	89	i	5
CC1CCN(c2ccccc2NC(=O)c2ccc([N+](=O)[O-])o2)CC1	1	168	?	·
Oc1ccc(Cl)cc1/C=C/c1ccc2cccc(O)c2n1	78*	101	i	-9
COc1ccc(CCNc2oc(COc3ccccc3Cl)nc2C#N)cc1OC	2	97	i	·
COc1ccc2noc3c2c1C(=O)c1ccccc1-3	88*	346	+	23
CCOC(=O)c1c2c(n(Cc3ccccc3)c1C)C(=O)C(=O)c1ccccc1-2	99*	95	?	50
CCc1ccc(CN(C)C(=O)CCc2nnc(CCc3cccc(OC)c3)o2)nc1	-4	94	i	·
Cc1ccc2nc(Nc3ccc(C)c(C)c3)c3nncn3c2c1	-10	95	i	·
O=C(CN1C(=O)CSc2ccc(S(=O)(=O)N3CCOCC3)cc21)NCCc1ccccc1	0	102	i	·
O=C(OCc1ccccc1)N(CCCCN(CCCNCc1ccccc1)C(=O)OCc1ccccc1)CCCNCc1ccccc1	85*	99	?	99*
c1cc2c3c(cccc3c1)NC1(CCCCCC1)N2	10	109	i	·
c1ccc(-c2nc(NCc3cccs3)c3ccccc3n2)cc1	10	104	i	·
CC(=O)O/N=C(\N)c1cnn2c(C(F)(F)F)cc(C(F)(F)F)nc12	18	95	i	·
CCOc1ccc(S(=O)(=O)Nc2cccc(C(=O)N3CCN(c4ccccc4O)CC3)c2)cc1	0	95	i	·
O=C(OCCCc1cc2ccccc2c(=O)o1)c1ccc2c(c1)OCO2	-16	100	i	·
Oc1cccc(Nc2c3ccccc3nc3ccccc23)c1	28	101	·	·
COc1cccc(CC2(CO)CCCN(Cc3ccc(OC)c(C)c3OC)C2)c1 (stereo unspecified)	60*	95	i	-10
O=C(NCC(=O)N(c1cccc(F)c1)C(C(=O)NC1CCCC1)c1cccnc1)c1cccs1 (stereo unspecified)	7	95	i	·
COCCn1c(SCC(=O)Nc2ccccc2OC)nc2c(oc3ccccc32)c1=O	65*	99	i	0
Nc1ccn([C@@H]2O[C@H](CNCc3cnc(N4CCOCC4)s3)[C@@H](O)[C@H]2O)c(=O)n1	1	101	i	·
SMILES	Exocytosis inh	ABCB6 inh MLPCN	Myeloid diff 2	Granule exo CP1
COc1ccc(N)c2c1C(=O)c1ccccc1C2=O	2	98	i	·
Cc1ccc(-c2nnc(SCC(=O)NCC3CCCO3)nc2-c2ccc(C)cc2)cc1 (stereo unspecified)	-15	103	i	·
CC1=C(C(=O)N(C(C)C)C(C)C)CC(CC(=O)NCc2ccco2)C(=O)N1Cc1ccccc1 (stereo unspecified)	-1	98	i	·
CC(C)(C)CC(C)(C)N=C1Nc2cc(Cl)c(Cl)cc2NC12C[C@H]1CCC(=O)N3CC[C@@H](C2)[C@@H]13 (stereo partly specified)	76*	101	i	-12
OCC1(CCc2ccccc2)CCN(C/C=C/c2ccccc2)CC1	57*	101	i	-12
COC(=O)c1ccc(CCc2cc(O)c(Br)cc2O)cc1	98*	95	i	77*
CSc1ccc(NC(=O)NN(c2ccccc2)C2CCS(=O)(=O)C2)cc1 (stereo unspecified)	-5	98	i	·
O=C(Nc1cccc(S(=O)(=O)N2CCCCC2)c1)C1CCCC1	0	90	i	·
O=C(CNC(=O)c1cc(Cl)cc([N+](=O)[O-])c1)NC1CC1	-1	93	i	·
CCc1c(C)sc2nc3c(C(=O)N4CCOCC4)cc(C(=O)c4cc(F)ccc4O)cn3c(=O)c12	-10	97	i	·
Cc1oc(=O)c(NC(=O)c2cccc(Cl)c2)cc1C(=O)c1ccccc1	97*	103	i	-3
Cc1cc(N2CCN(Cc3nc(-c4ccc(Cl)cc4)oc3C)CC2)cc(C)n1	5	95	i	·
COc1ccc(NC(=O)N(C2CCCCC2)C2CCN(C(C)C)CC2)c(OC)c1	70*	97	i	-12
S=C(Nc1ccccc1Cl)NC1CC2CCCC(C1)N2C1CC1 (stereo unspecified)	87*	98	i	-3
COCc1cc(C)nc(SCc2ccc(Cl)cc2)c1C#N	69*	97	i	-13
O=C(Nc1ccc2c(c1)OCCO2)c1cnn(-c2ccccc2)n1	-2	98	i	·
COc1ccc(-c2csc(NC(=O)CSCc3c(C)noc3C)n2)c(OC)c1	11	91	i	·
CN(Cc1ccccc1)C(=O)c1ccc(NC(=O)Cc2ccc(NC(=O)C3CCN(S(=O)(=O)c4cccc([N+](=O)[O-])c4)CC3)cc2)cc1	-1	101	i	·
O=C1Nc2ccc(Br)cc2/C1=C/C(=O)c1ccccc1	73*	97	·	83*
Cc1ccc(-c2nc(C(=O)NCCCN3CCOCC3)cc3c2[nH]c2ccccc23)cc1	56*	94	i	18
Cc1ccc2c(C)c(C(=O)Nc3c(C)n(C)n(-c4ccccc4)c3=O)oc2c1	-2	96	i	·
COc1ccccc1NC(=O)C(C)N(C)Cc1ccc(Cl)s1 (stereo unspecified)	58*	100	i	-5
O=C(O)c1ccc(-c2noc(-c3ccccc3F)n2)cc1	97*	98	i	-12
O=C(CN1C(=O)c2cccc3cccc1c23)N1CCN(c2ccccc2)CC1	0	89	i	·
O=S(=O)(N/N=C\C=C\c1ccccc1)c1ccc(Br)cc1	0	103	i	·
SMILES	Exocytosis inh	ABCB6 inh MLPCN	Myeloid diff 2	Granule exo CP1
Fc1ccc(-c2c[nH]c(=S)n2Cc2ccccc2)cc1	-4	100	i	·
Brc1ccc2ncnc(Nc3cccc4ccccc34)c2c1	0	91	i	·
COc1ccc(-c2nc(CN3CCN(c4cc(C)nc(C)c4)CC3)c(C)o2)c2ccccc12	58*	101	i	36
Cc1ccc(-c2cn3cccc(C)c3n2)cc1	-2	101	i	·
O=C(CCN1CCN(c2ccccc2)CC1)Nc1ccc(Cl)cc1	2	92	i	·
N#CCc1c(C#N)c(N)nc(N2CCCC(CO)C2)c1C#N (stereo unspecified)	-2	96	i	·
O=C(CCN1CCN(c2ccccc2)CC1)c1ccc(Cl)cc1	79*	100	i	50
COc1ccc(CN2CCCC(N3CCN(c4cccc(Cl)c4)CC3)C2)cc1OC (stereo unspecified)	67*	97	i	-15
COC1=CC(=O)[C@@]2([C@@H]1O)[C@@H](Cl)C[C@]13C(OC)=C(OC)C(=O)C[C@]21CCN3C	4	95	i	·
CCC(C)(C(=O)NC1CCCC1)N(Cc1ccco1)C(=O)c1ccccn1 (stereo unspecified)	14	98	i	·
CSc1ccc(CN(C)CC(=O)Nc2c(F)cccc2F)cc1	3	100	i	·
